The panel holds about 79,000 compounds, 15% with a hit somewhere; the sample as a whole holds those more often. The source made the active and inactive calls. Cut-off read from the data, not from the text of the source: active = growth inhibition above about 70%; inactive = the rest. Residues, ends and D or L forms follow the SMILES beside them. *: point of attachment. CH2Cl = ClC*
Assays:
[1] = NCI Yeast Anticancer Drug Screen. Data for the rad52 strain (AID 147);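 note: 0% = growth of vehicle-treated control cultures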; conditions: S. cerevisiae rad52 mutant growth inhibition, hits give high values
Method in brief: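 Genetically altered yeast (DNA damage repair defect) treated with compound; inhibition calculated relative to vehicle.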

[2] = NCI Yeast Anticancer Drug Screen. Data for the wt1 strain (AID 149);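 note: 0% = growth of vehicle-treated wt1 cultures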; conditions: S. cerevisiae wt1 strain (SPY 50644) growth inhibition, hits give high values
Method in brief: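 Readout: yeast growth inhibition, normalised to vehicle controls, in the wt1 strain exposed to test compounds.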

[3] = NCI Yeast Anticancer Drug Screen. Data for the rad50EPP+ strain (AID 151);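 note: 0% = growth of vehicle-treated control cultures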; conditions: S. cerevisiae rad50 mutant strain, hits give high values
Method in brief: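 Strain rad50EPP+; compound exposure; % growth inhibition vs vehicle.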

[4] = NCI Yeast Anticancer Drug Screen. Data for the mgt1 strain (AID 153); conditions: S. cerevisiae mgt1 mutant growth inhibition, hits give high values
Method in brief: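 Read-out: yeast growth inhibition vs vehicle control. Strain mgt1, drawn from a panel altered in DNA damage repair or cell cycle control.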

[5] = NCI Yeast Anticancer Drug Screen. Data for the rad50 strain (AID 155);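 note: 0% = growth of vehicle-only cultures of the same strain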; conditions: S. cerevisiae rad50 strain growth inhibition, hits give high values
Method in brief: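 Compounds were tested on a yeast strain with an engineered DNA damage repair alteration; the reported value is growth inhibition normalised to vehicle treatment.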

[6] = NCI Yeast Anticancer Drug Screen. Data for the mec2-1 strain (AID 157); conditions: S. cerevisiae mec2-1 strain, hits give high values
Method in brief: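 Cells of the genetically defined mec2-1 yeast strain are incubated with test compound. Inhibition of growth is calculated against vehicle-treated controls.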

[7] = NCI Yeast Anticancer Drug Screen. Data for the rad14 strain (AID 159);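 note: 0% = growth of vehicle-treated control cultures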; conditions: S. cerevisiae rad14 strain growth inhibition, hits give high values
Method in brief: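 Compound-treated yeast with a defined DNA-repair lesion; growth inhibition normalised to vehicle-treated cultures.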

[8] = NCI Yeast Anticancer Drug Screen. Data for the sgs1 mgt1 strain (AID 161);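 note: 0% = growth of cultures given vehicle only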; conditions: S. cerevisiae sgs1 mgt1 strain, hits give high values
Method in brief: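 Test agents were incubated with a DNA-repair-mutant yeast strain. Growth was then read and compared against vehicle-treated controls.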

[9] = NCI Yeast Anticancer Drug Screen. Data for the CLN2oe strain (AID 163);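 note: 0% = growth of vehicle-only control cultures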; conditions: S. cerevisiae CLN2oe strain, hits give high values
Method in brief: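 Strain altered in cell-cycle control, incubated with compound; growth compared to solvent-treated controls.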

[10] = NCI Yeast Anticancer Drug Screen. Data for the cln2 rad14 strain (AID 165);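 note: 0% = growth equal to vehicle treated cultures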; conditions: S. cerevisiae cln2 rad14 strain, hits give high values
Method in brief: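 The screen exposed genetically defined yeast (cln2 rad14) to test compounds and scored growth inhibition relative to vehicle-treated controls.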

[11] = NCI Yeast Anticancer Drug Screen. Data for the bub3 strain (AID 167); conditions: S. cerevisiae bub3 mutant strain, hits give high values
Method in brief: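 Growth of a checkpoint-deficient yeast mutant is measured after compound exposure. Values represent inhibition relative to vehicle.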

[12] = NCI Yeast Anticancer Drug Screen. Data for the wt2 strain (AID 169);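 note: 0% = growth of vehicle-treated yeast cultures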; conditions: S. cerevisiae wt2 strain growth inhibition, hits give high values
Method in brief: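 Steps: yeast strain treated with compound; growth recorded; inhibition calculated relative to cultures given vehicle alone.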

[13] = NCI Yeast Anticancer Drug Screen. Data for the mlh1 strain (AID 171);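 note: 0% = growth of vehicle-treated control cultures of the same strain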; conditions: S. cerevisiae mlh1 strain growth inhibition, hits give high values
Method in brief: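 Yeast screen: mutant strain plus compound, growth scored against vehicle control wells.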

[14] = NCI Yeast Anticancer Drug Screen. Data for the sgs1 strain (AID 173);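 note: 0% = growth of vehicle-only control cultures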; conditions: S. cerevisiae sgs1 mutant, hits give high values
Method in brief: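 Inhibition of yeast growth served as the measure. The mutant strain was treated with each compound, and growth was normalised to cultures receiving vehicle alone.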

[15] = NCI Yeast Anticancer Drug Screen. Data for the mlh1 rad18 strain (AID 175); conditions: S. cerevisiae mlh1 rad18 strain growth inhibition, hits give high values
Method in brief: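 Compound-treated yeast growth, normalised to vehicle controls. Strain bears defined DNA repair mutations.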

[16] = NCI Yeast Anticancer Drug Screen. Data for the rad18 strain (AID 177); conditions: S. cerevisiae rad18 mutant growth inhibition, hits give high values
Method in brief: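 Inhibition values reflect reduced yeast growth compared with vehicle-treated controls, using a strain engineered with a DNA damage repair defect.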

[17] = at 5.0 µM (retest, dose inferred, filed as 0.5)
[18] = at 50.0 µM (retest, dose inferred, filed as 5.0)

Measured: growth inhibition

CC(=O)NC(CC(C)C)C(=O)NC(Cc1ccccc1)C(=O)CCl (stereo not drawn) (Ac-Leu-Phe-CH2Cl; configuration not given here)
active: [1]; at 100.0 µM 74% | [4]; at 100.0 µM 83% | [5]; at 100.0 µM 77% | [6]; at 100.0 µM 85% | [11]; at 100.0 µM 84% | [12]; at 100.0 µM 71% | [13]; at 100.0 µM 77% | [14]; at 100.0 µM 75% | [16]; at 100.0 µM 72%
inactive: [1]; at 1.2 µM -3% | [1]; at 3.7 µM 1% | [1]; at 11.0 µM 9% | [1]; at 33.0 µM 27% | [2]; at 1.2 µM -2% | [2]; at 3.7 µM -5% | [2]; at 11.0 µM -5% | [2]; at 33.0 µM -4% | [2]; at 100.0 µM 37% | [3]; at 1.2 µM -3% | [3]; at 3.7 µM -4% | [3]; at 11.0 µM -1% | [3]; at 33.0 µM 9% | [3]; at 100.0 µM 52% | [4]; at 1.2 µM -5% | [4]; at 3.7 µM -5% | [4]; at 11.0 µM -6% | [4]; at 33.0 µM -2% | [5]; at 1.2 µM -3% | [5]; at 3.7 µM 1% | [5]; at 11.0 µM 6% | [5]; at 33.0 µM 25% | [5]; at 50.0 µM 7.1% | [6]; at 1.2 µM -4% | [6]; at 3.7 µM 0% | [6]; at 11.0 µM 3% | [6]; at 33.0 µM 21% | [6]; at 50.0 µM 33.4% | [7]; at 1.2 µM -5% | [7]; at 3.7 µM -4% | [7]; at 11.0 µM -2% | [7]; at 33.0 µM 3% | [7]; at 100.0 µM 36% | [8]; at 50.0 µM 46.9% | [9]; at 1.2 µM -8% | [9]; at 3.7 µM -7% | [9]; at 11.0 µM -8% | [9]; at 33.0 µM -2% | [9]; at 100.0 µM 51% | [10]; at 50.0 µM -31.9% | [11]; at 1.2 µM -1% | [11]; at 3.7 µM -2% | [11]; at 11.0 µM -4% | [11]; at 33.0 µM 6% | [11]; at 50.0 µM 53.7% | [12]; at 1.2 µM -4% | [12]; at 3.7 µM -3% | [12]; at 11.0 µM -2% | [12]; at 33.0 µM -1% | [13]; at 1.2 µM -4% | [13]; at 3.7 µM -3% | [13]; at 11.0 µM -1% | [13]; at 33.0 µM 5% | [14]; at 1.2 µM -3% | [14]; at 3.7 µM -4% | [14]; at 11.0 µM 1% | [14]; at 33.0 µM 15% | [15]; at 50.0 µM 40.3% | [16]; at 1.2 µM -3% | [16]; at 3.7 µM -2% | [16]; at 11.0 µM 3% | [16]; at 33.0 µM 9%

CCN(CC)CCNC(=O)c1nn(-c2ccc(Cl)cc2)c2c1CCc1cc(OC)ccc1-2
active: [1]; at 100.0 µM 94% | [4]; at 100.0 µM 81% | [5]; [18] 80% | [5]; at 100.0 µM 95% | [6]; at 100.0 µM 73% | [8]; [18] 80% | [9]; at 100.0 µM 80% | [11]; [18] 77% | [11]; at 100.0 µM 83% | [12]; at 100.0 µM 96% | [14]; at 100.0 µM 90% | [15]; [18] 81% | [16]; at 100.0 µM 95%
inactive: [1]; at 1.2 µM -16% | [1]; at 3.7 µM 13% | [1]; at 11.0 µM 26% | [1]; at 33.0 µM 40% | [2]; at 1.2 µM 10% | [2]; at 3.7 µM 22% | [2]; at 11.0 µM 25% | [2]; at 33.0 µM 24% | [2]; at 100.0 µM 58% | [3]; at 1.2 µM 18% | [3]; at 3.7 µM 32% | [3]; at 11.0 µM 43% | [3]; at 33.0 µM 44% | [3]; at 100.0 µM 56% | [4]; at 1.2 µM 12% | [4]; at 3.7 µM 10% | [4]; at 11.0 µM 8% | [4]; at 33.0 µM 12% | [5]; at 1.2 µM 6% | [5]; at 3.7 µM 5% | [5]; [17] 1% | [5]; at 11.0 µM 17% | [5]; at 33.0 µM 59% | [5]; at 50.0 µM 59.2% | [6]; at 1.2 µM -10% | [6]; at 3.7 µM -2% | [6]; [17] -16% | [6]; at 11.0 µM 4% | [6]; at 33.0 µM 0% | [6]; [18] 54% | [6]; at 50.0 µM 66.4% | [8]; [17] 15% | [8]; at 50.0 µM 67.5% | [9]; at 1.2 µM -12% | [9]; at 3.7 µM 11% | [9]; at 11.0 µM 6% | [9]; at 33.0 µM 5% | [10]; [17] 2% | [10]; [18] 39% | [10]; at 50.0 µM 28.8% | [11]; at 1.2 µM 9% | [11]; at 3.7 µM 9% | [11]; [17] 8% | [11]; at 11.0 µM 10% | [11]; at 33.0 µM 13% | [11]; at 50.0 µM 58.7% | [12]; at 1.2 µM -11% | [12]; at 3.7 µM -1% | [12]; at 11.0 µM -8% | [12]; at 33.0 µM 8% | [14]; at 1.2 µM 3% | [14]; at 3.7 µM 2% | [14]; at 11.0 µM 8% | [14]; at 33.0 µM 14% | [15]; [17] -1% | [16]; at 1.2 µM -4% | [16]; at 3.7 µM 4% | [16]; at 11.0 µM 1% | [16]; at 33.0 µM 18%

Clc1c(Cl)c(Cl)c2n[nH]nc2c1Cl
active: [2]; at 100.0 µM 87% | [4]; at 100.0 µM 86% | [5]; [17] 100% | [5]; [18] 100% | [5]; at 100.0 µM 75% | [6]; [17] 100% | [6]; [18] 100% | [6]; at 100.0 µM 82% | [7]; at 100.0 µM 94% | [8]; [18] 78% | [9]; at 100.0 µM 76% | [11]; [18] 73% | [11]; at 100.0 µM 87% | [12]; at 100.0 µM 94% | [14]; at 100.0 µM 91%
inactive: [1]; at 1.2 µM -30% | [1]; at 3.7 µM -11% | [1]; at 11.0 µM -20% | [1]; at 33.0 µM -12% | [1]; at 100.0 µM 65% | [2]; at 1.2 µM -23% | [2]; at 3.7 µM -16% | [2]; at 11.0 µM -9% | [2]; at 33.0 µM 14% | [3]; at 1.2 µM -62% | [3]; at 3.7 µM -51% | [3]; at 11.0 µM -28% | [3]; at 33.0 µM 18% | [3]; at 100.0 µM 20% | [4]; at 1.2 µM -23% | [4]; at 3.7 µM -12% | [4]; at 11.0 µM -5% | [4]; at 33.0 µM 6% | [5]; at 1.2 µM -13% | [5]; at 3.7 µM -21% | [5]; at 11.0 µM -9% | [5]; at 33.0 µM 14% | [5]; at 50.0 µM 60.1% | [6]; at 1.2 µM -6% | [6]; at 3.7 µM -20% | [6]; at 11.0 µM -21% | [6]; at 33.0 µM 9% | [6]; at 50.0 µM 54.8% | [7]; at 1.2 µM -9% | [7]; at 3.7 µM -19% | [7]; at 11.0 µM -9% | [7]; at 33.0 µM 11% | [8]; [17] -17% | [9]; at 1.2 µM -7% | [9]; at 3.7 µM -10% | [9]; at 11.0 µM 1% | [9]; at 33.0 µM 21% | [10]; [17] 57% | [10]; [18] 57% | [11]; at 1.2 µM -21% | [11]; at 3.7 µM -18% | [11]; [17] -11% | [11]; at 11.0 µM -10% | [11]; at 33.0 µM 15% | [12]; at 1.2 µM -24% | [12]; at 3.7 µM -18% | [12]; at 11.0 µM -7% | [12]; at 33.0 µM -3% | [14]; at 1.2 µM -40% | [14]; at 3.7 µM -26% | [14]; at 11.0 µM -12% | [14]; at 33.0 µM 30% | [16]; at 1.2 µM -29% | [16]; at 3.7 µM -38% | [16]; at 11.0 µM -25% | [16]; at 33.0 µM 4% | [16]; at 100.0 µM 57%

From PubChem BioAssay (NCI)
